Source: PubChem BioAssay
DT40 TDP1 CPT: DT40-hTDP1 cell growth loss with CPT | chicken DT40 Tdp1-/-;hTDP1 cells + 20 nM CPT, ATP luminescence, 48 h | 420,000 compounds, 12% hits | Potency, µM (titrated, usually from 46.2 µM), for the others: at the top dose activity change, negative = growth inhibition, most hits filed as inhibitors; note: nearly all actives have a fitted effect of over 55% in size
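Chicken DT40 Tdp1-/- cells stably complemented with human TDP1 were seeded at 400 cells/well in medium containing 20 nM camptothecin, exposed to pin-transferred compounds, and grown at 37 °C for at least 48 hr. Viability was read as ATP luminescence.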
HT1080 IDH1KD tx: toxicity to HT-1080 IDH1 knockdown cells (counter line) | HT-1080 IDH1 knockdown viability, ATP luminescence, 48 h | Potency, µM (doses to about 46.1 µM), without a hit: at the top dose activity, negative = toxicity, most hits filed as cytotoxic | 360,000 compounds, 2% hits | AID 686971;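 note: 0% = DMSO wells and -100% = cell-free medium wells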
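Using the IDH1-knockdown HT-1080 line run in the same batch and compound series as the NT line, viability after 48 h at 37 °C was determined by CellTiter-Glo luminescence and expressed as % activity.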
HT1080NT lethal: kills 2HG-producing HT-1080-NT fibrosarcoma cells; Potency, µM (titrated, usually from 46.1 µM), inactives show at the top dose activity, negative = less viability, usual class: cytotoxic; HT-1080-NT fibrosarcoma viability, CellTiter-Glo ATP luminescence, 48 h; 360,000 compounds, 1.6% hits;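 note: NT is the 2HG producing partner of a matched IDH1 knockdown line; 0% = DMSO-treated cells and -100% = media-only wells without cells; nearly all actives have a fitted effect of over 55% in size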
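HT-1080-NT fibrosarcoma cells (2HG-overproducing), 750 cells/well in RPMI with 5% FBS, dosed after 2 h and incubated 48 h at 37C. CellTiter-Glo luminescence normalized to DMSO and no-cell wells; concentration-response curves fitted and classed.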
KB-3-1 tox: kills parental KB-3-1 adenocarcinoma cells; KB-3-1 viability, CellTiter-Glo ATP luminescence, 72 h; Potency, µM (highest dose often 46.1 µM), actives largely listed as cytotoxic; 400,000 compounds, 1.4% hits; note: nearly all actives have a fitted effect of over 60% in size
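Here the drug-naive KB-3-1 line serves as comparator for MDR sub-line selectivity; cells received compound titrations, 72 h at 37 °C, then CellTiter-Glo readout.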
TDP1 cell noCPT: qHTS for Inhibitors of human tyrosyl-DNA phosphodiesterase 1 (TDP1): qHTS in cells in absence of CPT; DT40 Tdp1-/- hTDP1 cells, no CPT, ATP luminescence, 48 h; Potency, µM (top dose mostly 46.2 µM), for inactives: at the top dose activity change, negative = growth inhibition, usual class: inhibitors; 420,000 compounds, 15% hits; note: nearly all actives have a fitted effect of over 55% in size
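Growth kinetics read by CellTiter-Glo luminescence after ≥48 hr at 37 °C. Cells: DT40 Tdp1-/- stably carrying human TDP1, 400 per well, compound exposure in the absence of CPT (DMSO vehicle).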
KB-V1 MDR tox: KB-V1 MDR subline cytotoxicity | KB-V1 MDR cells viability, CellTiter-Glo, 72 h | Potency, µM (series often up to 46.1 µM), usual class: cytotoxic | 400,000 compounds, 3.4% hits | AID 1347076; note: nearly all actives have a fitted effect of over 60% in size
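Cytotoxicity toward P-gp-expressing KB-V1 cells was determined as loss of CellTiter-Glo luminescence after 72 h at 37 degrees C. Compounds were tested in quantitative HTS format across a concentration range, with curves fitted to normalized data.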
Starred values were filed as active, the others as inactive; [ ] = another dose, or the depositor's remark. This is a sample that favours compounds with a hit; in the whole collection about 19% have one here. Calls come from the whole dose curve; as a rule, active = well fitted curve in the direction sought with a large enough effect; inconclusive = small, poorly fitted or top-dose-only effect, or another doubt; inactive = no such curve, though single readings can be large; an effect the other way counts as inactive or inconclusive. Unless noted, % is set by controls: 0 for no effect and ±100 for the full control effect; potency is the fitted concentration of half-maximal effect.

COc1ccc(CN(Cc2ccccc2)C(=O)c2ccc(NC(C)=O)cc2)cc1COc1ccc(NC(C)=O)cc1 was read as DT40 TDP1 CPT inconclusive, HT1080 IDH1KD tx -26%, HT1080NT lethal -22% and TDP1 cell noCPT inconclusive.
Screening CCOP(=O)(OCC)c1nc(-c2ccc(Cl)cc2Cl)oc1N1CCOCC1 returned DT40 TDP1 CPT inconclusive, HT1080 IDH1KD tx 1%, HT1080NT lethal -3%, KB-3-1 tox inactive, TDP1 cell noCPT inconclusive and KB-V1 MDR tox inactive.
For C#CCn1cc2c(c1-c1ccccc1)c(=O)n(C)c(=O)n2C the results were DT40 TDP1 CPT 16µM*, HT1080 IDH1KD tx 1%, HT1080NT lethal 8%, KB-3-1 tox inactive, TDP1 cell noCPT 21µM* and KB-V1 MDR tox inactive.
For COc1ccc(C(=O)N(Cc2ccccc2)c2cccc(C)c2)c(OC)c1OC the results were DT40 TDP1 CPT inconclusive, HT1080 IDH1KD tx -1%, HT1080NT lethal -1%, KB-3-1 tox inactive, TDP1 cell noCPT inconclusive and KB-V1 MDR tox inconclusive.
Screening Cc1cc(Nc2ccccc2C(=O)O)ccc1Cl returned DT40 TDP1 CPT -9% and TDP1 cell noCPT -24%.
COc1ccc(CN2CCN(S(=O)(=O)c3ccc(NC(C)=O)cc3)CC2)cc1 was read as DT40 TDP1 CPT inconclusive, HT1080 IDH1KD tx -10%, HT1080NT lethal -5%, KB-3-1 tox inconclusive, TDP1 cell noCPT inconclusive and KB-V1 MDR tox inactive.
COc1ccc(C)cc1NC(=O)c1ccc(S(=O)(=O)N2CCOCC2)cc1 was read as DT40 TDP1 CPT -5%, HT1080 IDH1KD tx -1%, HT1080NT lethal -6%, KB-3-1 tox inactive, TDP1 cell noCPT -2% and KB-V1 MDR tox 16µM*.
Screening Cc1ccc(S(=O)(=O)c2nc(S(=O)(=O)c3ccc(C)cc3)c(N3CCN(CCO)CC3)s2)cc1 returned DT40 TDP1 CPT 23µM*, HT1080 IDH1KD tx inconclusive, HT1080NT lethal inconclusive, KB-3-1 tox inactive, TDP1 cell noCPT inconclusive and KB-V1 MDR tox inactive.
Screening CC(C)CN(C(=O)c1ccc2c(c1)OCCO2)c1c(N)n(Cc2ccccc2)c(=O)[nH]c1=O returned DT40 TDP1 CPT -18%, HT1080 IDH1KD tx 14%, HT1080NT lethal 5%, KB-3-1 tox inactive, TDP1 cell noCPT -13% and KB-V1 MDR tox inactive.
For O=C1C2C3CC4C5C3C1C5C1(SCCS1)C42 (stereo not drawn) the results were DT40 TDP1 CPT -4%, HT1080 IDH1KD tx -1%, HT1080NT lethal 0%, KB-3-1 tox inactive, TDP1 cell noCPT -4% and KB-V1 MDR tox inactive.
`OCC[C@@H]1C[C@@H](O)[C@H](O)[C@@]2(CCCc3ccccc3O2)O1` gave DT40 TDP1 CPT -4%, HT1080 IDH1KD tx 7%, HT1080NT lethal -1%, KB-3-1 tox inactive, TDP1 cell noCPT -5% and KB-V1 MDR tox inactive.
Screening CCc1nc2c(OCc3ccccc3C(=O)OC)cccn2c1N(C)C(=O)c1cccc(OC)c1 returned DT40 TDP1 CPT 13µM*, HT1080 IDH1KD tx 1%, HT1080NT lethal -4%, KB-3-1 tox inconclusive, TDP1 cell noCPT 23µM* and KB-V1 MDR tox inconclusive.
For CC(C)Oc1ccc(CCc2nnc(SC(C)C(=O)O)n2-c2ccccc2)cc1 (stereo not drawn) the results were DT40 TDP1 CPT 3%, HT1080 IDH1KD tx 0%, HT1080NT lethal 11%, KB-3-1 tox inactive, TDP1 cell noCPT -5% and KB-V1 MDR tox inactive.
Screening COc1ccc2cc3cc(C(=O)NCCN4CCN(c5ccccc5F)CC4)oc3nc2c1 returned DT40 TDP1 CPT inconclusive, HT1080 IDH1KD tx 4%, HT1080NT lethal 10%, KB-3-1 tox inactive, TDP1 cell noCPT 16µM* and KB-V1 MDR tox inconclusive.
For CC(C)CC(OC(=O)c1ccco1)C(=O)NC1CCCC1 (stereo not drawn) the results were DT40 TDP1 CPT -1%, HT1080 IDH1KD tx 4%, HT1080NT lethal 12%, KB-3-1 tox inactive, TDP1 cell noCPT 1% and KB-V1 MDR tox inactive.
Nc1nc(CN2CCN(C(c3ccccc3)c3ccccc3)CC2)nc(Nc2ccccc2)n1 was read as DT40 TDP1 CPT inconclusive, HT1080 IDH1KD tx inconclusive, HT1080NT lethal inconclusive, KB-3-1 tox inactive, TDP1 cell noCPT 23µM* and KB-V1 MDR tox inactive.
Oc1c(C(c2ccccc2F)N2CCN(Cc3ccccc3)CC2)sc2nc(-c3ccco3)nn12 (stereo not drawn) was read as DT40 TDP1 CPT 2%, KB-3-1 tox inactive, TDP1 cell noCPT -21% and KB-V1 MDR tox inactive.
`CCCCN(C(=O)c1ccc(C)c(S(=O)(=O)N2CCOCC2)c1)c1c(N)n(CCCC)c(=O)[nH]c1=O` gave DT40 TDP1 CPT inconclusive, HT1080 IDH1KD tx 3%, HT1080NT lethal inconclusive, KB-3-1 tox inactive, TDP1 cell noCPT -11% and KB-V1 MDR tox inactive.
Screening CCN(C(=O)c1cc2c(Cl)nc3ccc(C)cc3c2s1)c1cc(OC)ccc1OC returned DT40 TDP1 CPT inconclusive, KB-3-1 tox inactive, TDP1 cell noCPT 15µM* and KB-V1 MDR tox inactive.
CCCNC(=O)N1N=C(c2ccc(N)cc2)c2cc3c(cc2[C@H]1C)OCO3 was read as DT40 TDP1 CPT 10% and TDP1 cell noCPT -17%.
CCCNC(=O)c1cnn2c(C(F)F)cc(-c3ccccc3)nc12 was read as DT40 TDP1 CPT 21µM*, KB-3-1 tox inactive, TDP1 cell noCPT 21µM* and KB-V1 MDR tox inactive.
For O=C(NCCc1ccc(Cl)cc1)c1ccc2c(c1)N(Cc1ccccc1)CCS2 the results were DT40 TDP1 CPT 16µM*, KB-3-1 tox inactive, TDP1 cell noCPT inconclusive and KB-V1 MDR tox inactive.
`Cc1cc(C(=O)Nc2cccc(-c3nc(CNC(=O)c4cnccn4)c(C)o3)c2)c(C)o1` gave DT40 TDP1 CPT 4%[9.04 µM] and TDP1 cell noCPT inconclusive.
`COc1ccc(Cn2c(=N)c(C(=O)NC3CCCCC3)cc3c(=O)n4ccccc4nc32)cc1` gave DT40 TDP1 CPT 18µM*, HT1080 IDH1KD tx 21%, HT1080NT lethal 12%, KB-3-1 tox inactive, TDP1 cell noCPT 8.2µM* and KB-V1 MDR tox inactive.
